Assay outcomes (PubChem)
In the library only some 4.1% were active in any assay of this set; here they are far more common.
hcDAF12 agonist: H. contortus DAF-12 nuclear receptor activators, primary screen, cell-based, luminescence, HEK293, lit1-tk-luc reporter; AID 652067, 2013; 370,000 tested, 1.4% active; activation, % at 6.8 µM; HEK293 hcDAF-12 lit1-tk-luc reporter; 0% DMSO, 100% Δ7-dafachronic acid;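 active = activation above the mean of all tested compounds plus 3 SD, cut at about 5.5% in these data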
DAX1 inh-1: DAX1 (NR0B1) inhibitors on StAR promoter, primary screen, cell-based, luminescence, SF-1 (NR5A1), full-length DAX-1. HEK293T StAR-luciferase reporter, SF-1/DAX-1 repression relief. inhibition, % at 6.8 µM. 370,000 tested, 1.1% active;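 active = inhibition above the mean over all tested compounds plus 3 SD, cut at about 3.6% in these data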;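 note: higher inhibition means more luminescence from relief of DAX-1 repression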
DAX1 inh-2: DAX1 (NR0B1) inhibitors, primary screen, cell-based, HEK293, Gal4-DAX1, luciferase luminescence | Nuclear receptor subfamily 0 group B member 1 (Homo sapiens), P51843 | HEK293 Gal4-DAX1 luciferase reporter | inhibition, % at 6.75 µM | 340,000 tested, 0.99% active | AID 504766, 2011;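 active = inhibition above the mean over all tested compounds plus 3 SD, cut at about 4.2% in these data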;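 note: inhibition shows as a rise in luminescence from relieved DAX1 repression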
ssDAF12 agonist: S. stercoralis DAF-12 nuclear receptor activators, primary screen, cell-based, luminescence, HEK293, GRIP1 co-expression, lit1-tk-luc. 370,000 tested, 1% active. HEK293 ssDAF-12/GRIP1 lit1-tk-luc reporter; % of 3 µM dafachronic acid response. AID 652126, 2013. activation, % at 6.8 µM;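 active = activation above the mean over all tested compounds plus 3 SD, cut at about 0.9% in these data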
hgDAF-12 ag: H. glycines DAF-12 receptor agonists, primary screen, cell-based, luminescence, HEK293, GAL4 fusion, UAS-luciferase; HEK293 GAL4-hgDAF12 UAS-luciferase reporter, agonist luminescence; normalized to butyrate control; activation, % at 6.8 µM; 370,000 tested, 1.8% active;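 active = activation above a cutoff set at the mean of all screened compounds plus 3 SD, cut at about 10% in these data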
LXR ag: LXR agonists, Gal4 luciferase reporter, confirmation, counter-screen for hcDAF-12 agonist project, cell-based, luminescence, HEK293, H. contortus campaign; HEK293 Gal4-LXR tk-luc reporter, 24 h; normalized: DMSO 0%, positive control 100%; shares compounds with hcDAF12 agonist; activation, % at 6.8 µM; AID 743027, 2013; 3,400 tested, under 10 active;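 active = mean percent activation of the reporter above a cutoff set as the average over tested compounds plus their standard deviation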
Target sequence (P55055 whole entry, looked up, the tested form may be a part): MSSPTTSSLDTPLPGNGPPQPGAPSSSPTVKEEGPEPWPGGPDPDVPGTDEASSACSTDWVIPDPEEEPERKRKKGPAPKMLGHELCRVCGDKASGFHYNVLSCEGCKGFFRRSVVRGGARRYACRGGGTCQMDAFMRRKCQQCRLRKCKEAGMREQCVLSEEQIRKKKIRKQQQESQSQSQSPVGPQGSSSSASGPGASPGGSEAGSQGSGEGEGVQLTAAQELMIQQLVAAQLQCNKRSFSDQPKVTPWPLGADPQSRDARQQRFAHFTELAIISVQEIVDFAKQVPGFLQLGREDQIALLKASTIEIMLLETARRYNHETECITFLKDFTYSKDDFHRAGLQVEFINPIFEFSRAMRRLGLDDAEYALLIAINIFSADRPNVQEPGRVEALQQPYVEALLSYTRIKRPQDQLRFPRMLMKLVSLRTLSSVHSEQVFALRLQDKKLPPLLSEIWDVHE
hcDAF12 ag: H. contortus DAF-12 receptor agonists, confirmation, cell-based, luminescence, HEK293, lit1-tk-luc, triplicate; 3,400 tested, 61% active; shares compounds with hcDAF12 agonist; AID 743032, 2013; activation, % at 6.8 µM; HEK293 hcDAF-12 lit1-tk-luc reporter; % of Δ7-dafachronic acid response;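 active = mean activation across triplicate tests above the threshold derived from the earlier primary screen, cut at about 5.5% in these data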
Each line names hits and unclear results; the compound was inactive in the other large screens (follow-up assays come after a bar, where shown).

O=S(=O)(c1ccc(C(F)(F)F)cc1)N1CCCc2nc(-c3ccccc3)ccc21	none (no result: DAX1 inh-2)
CN(C)c1ccc(C(=O)NCC2CCN(C(=O)C(=O)c3cccs3)CC2)cc1	none (no result: DAX1 inh-2)
COc1ccc(/C=C2\Oc3ccccc3C2=O)cc1	hcDAF12 agonist 7.2, hgDAF-12 ag 10 | LXR ag inactive | hcDAF12 ag inactive
Cc1ccc(S(=O)(=O)N(CC(=O)NC2CCC(C)CC2)c2cc(C)cc(C)c2)cc1 (stereo not drawn)	none (no result: DAX1 inh-2)
CN1Cc2nnn(Cc3ccccc3)c2-c2cc(N3CCCC3)ccc2S1(=O)=O	none (no result: DAX1 inh-2)
CC(=O)c1sc(N/N=C/c2cccc(O)c2)nc1C	hcDAF12 agonist 7.1, hgDAF-12 ag 12 | LXR ag inactive | hcDAF12 ag inactive
CCc1c(-c2ccc(F)cc2F)ncn1CCc1ccccc1OC	none (no result: DAX1 inh-2)
COc1ccc(CN2C/C(=C/c3ccc(C)cc3)N3C(=O)C[C@@H](c4ccccc4)N=C23)c(OC)c1	none (no result: DAX1 inh-2)
Cc1ccc(-c2cc(-c3nnc(SCC(=O)N4CCOCC4)n3N)[nH]n2)cc1	none (no result: DAX1 inh-2)
CCN(CC)CCCNc1nc2ccccc2c2[nH]c3ccc(OC)cc3c12	hcDAF12 agonist 14, ssDAF12 agonist 3.6 | LXR ag inactive | hcDAF12 ag 16
CCOC(=O)C1=CCN(S(=O)(=O)c2ccc(F)cc2)C1c1ccccc1 (stereo not drawn)	hcDAF12 agonist 7.7 (no result: DAX1 inh-2) | LXR ag inactive | hcDAF12 ag inactive
Clc1ccc(/C=N/Nc2nc(Cl)nc3ccccc23)cc1	none
O=S1(=O)c2ccc(N3CCCC3)cc2Oc2ccccc2CN1Cc1cn(Cc2ccc(F)cc2)nn1	none (no result: DAX1 inh-2)
CN(c1ccccc1)S(=O)(=O)c1ccc(C(=O)Nc2ncccc2O)cc1	none
O=C(Nc1ccccc1)c1cnc2ccccc2n1	hcDAF12 agonist 7.5, ssDAF12 agonist 1.1, hgDAF-12 ag 10.6 | LXR ag inactive | hcDAF12 ag 7.4
Oc1cc2ccccc2cc1-c1n[nH]c(=S)o1	none
COc1ccc(-n2nnnc2SCc2nc3ccccc3s2)cc1	hcDAF12 agonist 8.1, ssDAF12 agonist 1.1 | LXR ag inactive | hcDAF12 ag 11
CCCCNS(=O)(=O)/C=C/c1ccc(OC)cc1CNC(=O)OC(C)(C)C	none (no result: DAX1 inh-2)
Cc1cccc(Nc2nc(-c3cccs3)cs2)n1	hcDAF12 agonist 20, DAX1 inh-2 4.7, ssDAF12 agonist 4.0, hgDAF-12 ag 17 | LXR ag inactive | hcDAF12 ag 17
Cc1cc(N)n(-c2ccc(C)c(C)c2)n1	hcDAF12 agonist 7.1 | LXR ag inactive | hcDAF12 ag inactive
COc1cccc(N2CCc3c(C)nc4ccc(Cl)cc4c32)c1	none
c1ccc(NC2=Nc3ccccc3CS2)cc1	hcDAF12 agonist 7.2, hgDAF-12 ag 13 | LXR ag inactive | hcDAF12 ag 7.5
COc1ccc2cc(C#N)c(SCC(=O)N3CCCC3)nc2c1	none
CC(=O)/C=C/c1ccc2ccccc2n1	hcDAF12 agonist 8.2 | LXR ag inactive | hcDAF12 ag inactive
O=C(Nc1ccccc1)Nc1cccc(Cl)c1Cl	hcDAF12 agonist 7.3 | LXR ag inactive | hcDAF12 ag inactive
COC(=O)[C@H](C)N(CCc1cn(Cc2ccccc2)nn1)S(=O)(=O)c1ccccc1Br	none (no result: DAX1 inh-2)
CCC(=O)Nc1cccc(NC(=S)NC(=O)c2ccc(Cl)cc2Cl)c1	none
COc1ccc(S[C@]2(C(=O)N3CCN(C(C)=O)CC3)CC(=O)N(C(=O)c3ccccc3)[C@@H]2c2ccc(OC)cc2)cc1	none (no result: DAX1 inh-2)
Cc1ccccc1-n1ncc2c1CC(C)(C)CC2NC(=O)CCC1=NNC(=O)CC1 (stereo not drawn)	none
CC1=NN(c2ccccc2)C(=O)C1C(=O)c1ccccc1 (stereo not drawn)	none
O=C1C(=C(O)c2ccccc2)C(=O)c2ccccc21	hcDAF12 agonist 7.0, ssDAF12 agonist 2.1 | LXR ag inactive | hcDAF12 ag inactive
CC(C)CCNC(=O)C(=O)NCCC1=CCCCC1	hcDAF12 agonist 6.7 | LXR ag inactive | hcDAF12 ag inactive
O=C(NCC1CCCO1)c1ccc[nH]1 (stereo not drawn)	none
CCCOc1ccc(C2Nc3cccc4cccc(c34)N2)cc1	hcDAF12 agonist 6.7 | LXR ag inactive | hcDAF12 ag inactive
O=C(Nc1nccs1)c1ccc(-c2ccccc2Cl)o1	hcDAF12 agonist 6.7, ssDAF12 agonist 2.4, hgDAF-12 ag 12 | LXR ag inactive | hcDAF12 ag 6.2
O=C(Nc1ccc(F)cc1F)C1CCCN1S(=O)(=O)c1cccnc1 (stereo not drawn)	none (no result: DAX1 inh-2)
COc1ccccc1N=c1oc2cc(O)ccc2cc1C(N)=O	none
CCOc1ccccc1C(=O)NCCNC(=O)c1ccccc1OCC	none
COc1ccc(S[C@]2(C(=O)N(C)C)CC(=O)N(c3ccc(C#N)cc3)[C@@H]2c2ccc(OC)cc2)cc1	none (no result: DAX1 inh-2)
Cc1ccc(C2c3[nH]c4ccccc4c3C[C@H]3C(=O)N(c4ccccc4C(=O)N4CCC[C@H]4C(=O)O)C(=O)N23)cc1 (stereo partly drawn)	hcDAF12 agonist 7.6 | LXR ag inactive | hcDAF12 ag inactive
CNCc1ccccc1OCC(=O)Nc1ccccc1	hcDAF12 agonist 7.0 | LXR ag inactive | hcDAF12 ag inactive
COCc1cc(N2CCNC[C@H]2C)ccc1N1C[C@@H](C)O[C@@H](C)C1	none (no result: DAX1 inh-2)
COC(=O)c1cc2c(c3c4cc(OC)ccc4n(S(=O)(=O)c4ccc(OC)cc4)c13)C(=O)N(Cc1ccc(C(F)(F)F)cc1)C2	none (no result: DAX1 inh-2)
Fc1cccc2sc(Nc3nc4cc5c(cc4s3)OCCO5)nc12	hcDAF12 agonist 10 | LXR ag inactive | hcDAF12 ag 20
